The values below come from the supplement of paper PMC9399229.

Counter-ions that a name gives are not always drawn. ± gives the standard deviation of the averaged measurements. In all, about 1,900 compounds were measured (“relative cell viability (CellTiter-Glo), compound alone”: median about 1, lowest 2% from about 0.16 on). The entries come from a sample that favours the lowest values as a whole.

For the experiment, the system named is Hep3B. Briefly: relative cell viability (CellTiter-Glo), compound alone (fraction); higher = more viable cells (less growth inhibition). The settings on record: cabozantinib 0 µM; 4 days.
Regarding `CCn1cc(NC(=S)Nc2cc(Cl)ccc2OC)c(C(N)=O)n1`, the relative cell viability worked out at 1.44 ± 0.14.

With `C1=N/C2=N/c3ccc(OCCN4CCCC4)c(c3)COC/C=C/COCc3cccc(c3)C(=C1)N2` [Pacritinib (SB1518)], the relative cell viability was determined as 0.1545 ± 0.0015.

`CN(C)c1cccc(-c2c3c(=O)n(-c4ccccc4Cl)[nH]c3cc(=O)n2C)c1`: the relative cell viability was found to be 1.12 ± 0.1.

For `O=C(NCCS(=O)(=O)c1ccc(C(F)(F)F)cn1)c1ccc(Cl)cc1`, the relative cell viability amounted to 1.2 ± 0.049.

The molecule `C[C@@H](Oc1cc(-n2cnc3ccc(CN4CCN(C)CC4)cc32)sc1C(N)=O)c1ccccc1C(F)(F)F` returned a relative cell viability of 0.668 ± 0.04.

For `O=C1CCC[C@@H]2[C@H]3CCC[N+]4([O-])CCC[C@@H](CN12)[C@@H]34` (some centres undefined) [Oxymatrine], the relative cell viability was 1.09 ± 0.21.

As to `CC1CNc2c(cccc2S(=O)(=O)N[C@@H](CCCNC(=N)N)C(=O)N2CC[C@@H](C)C[C@@H]2C(=O)O)C1` (some centres undefined) [Argatroban], the relative cell viability was 1.02 ± 0.17.

Take `CO[C@H]1C[C@@H]2CC[C@@H](C)[C@@](O)(O2)C(=O)C(=O)N2CCCC[C@H]2C(=O)O[C@H]([C@H](C)C[C@@H]2CC[C@@H](OC(=O)C(C)(CO)CO)[C@H](OC)C2)CC(=O)[C@H](C)/C=C(\C)[C@@H](O)[C@@H](OC)C(=O)[C@H](C)C[C@H](C)/C=C/C=C/C=C/1C`: the relative cell viability is 1.04 ± 0.013.

Regarding `CCOC(=O)[C@H](CCc1ccccc1)N[C@H]1CCCN2CCC[C@@H](C(=O)O)N2C1=O` [Cilazapril Monohydrate], the relative cell viability was found to be 0.947 ± 0.13.

`CC(C)(C)C[C@@H]1N[C@@H](C(=O)N[C@H]2CC[C@H](O)CC2)[C@H](c2cccc(Cl)c2F)[C@]12C(=O)Nc1cc(Cl)ccc12` displayed a relative cell viability of 1.09 ± 0.025.

For the molecule `O=C1c2cccc(O)c2C(=O)c2c(O)cc(CO)cc21` [Aloe-emodin], the relative cell viability worked out at 0.96 ± 0.11.

In turn, `O=C1c2c(O)ccc(O)c2C(=O)c2c(NCCNCCO)ccc(NCCNCCO)c21` [Mitoxantrone HCl] displayed a relative cell viability of 0.0676 ± 0.0056.

The molecule `O=C1c2c(O)ccc(O)c2C(=O)c2c(NCCNCCO)ccc(NCCNCCO)c21` [Mitoxantrone] displayed a relative cell viability of 0.0757 ± 0.0097.

`Cc1ccc([N+](=O)[O-])cc1S(=O)(=O)N(C)/N=C/c1cnc2ccc(Br)cn12` came in with a relative cell viability of 0.139 ± 0.01.

`Nc1nc(NC2CC2)cc(-c2cccc(Cl)c2Cl)n1` displayed a relative cell viability of 1.162 ± 0.0077.

Molecule `NS(=O)(=O)NCCNc1nonc1/C(=N/O)Nc1ccc(F)c(Br)c1` showed a relative cell viability of 1.24 ± 0.064.

Regarding `Fc1ccc2[nH]ccc2c1-c1nc(N2CCOCC2)c2sc(CN3CCN(CC4CC4)CC3)cc2n1`, the relative cell viability is 0.871 ± 0.011.

`Cn1cncc1[C@@](N)(c1ccc(Cl)cc1)c1ccc2c(c1)c(-c1cccc(Cl)c1)cc(=O)n2C` [Tipifarnib] showed a relative cell viability of 0.995 ± 0.046.

`Cc1nc(-c2cn3c(n2)-c2ccc(-c4cnn(C(C)(C)C(N)=O)c4)cc2OCC3)n(C(C)C)n1` had a relative cell viability of 1.01 ± 0.032.
